# ChEMBL document CHEMBL1857833, “Screening and optimization of specific chemical series against human African Trypanosomiasis (HAT)”
# Values joined by “and” are separate entries in the source; they are usually repeats but may differ in a detail not shown here. Identical values can stand only once. The whole screen tested about 4,400 compounds, of which about 390 (8.9%) showed an effect of 50% or more. The entries come from a sample that favours strong results as a whole.
# Tested on: Trypanosoma brucei
# Assay: DNDI: Inhibition of Human African Trypanosomiasis, SBRI 427, in vitro at 2 ug.mL-1
# Format: functional
row,SMILES,% inhibition
1,CCOc1ccccc1CN/C(=N\O)c1cccnc1Oc1ccc(CC)cc1,99%
2,Cc1ccc(/C(=N/O)NCc2c(F)cccc2F)c(OCc2ccc(C(C)C)cc2)n1,16%
3,Cc1ccc(/C(=N/O)NCC2CCCCC2)c(Oc2c(F)c(F)cc(F)c2F)n1,12%
4,CC(C)c1ccc(N/C(=N\O)c2cccnc2OCC(C)(C)C)cc1,14%
5,Cc1ccc(/C(=N/O)NCC(C)(C)C)c(Oc2cccc(F)c2)n1,99%
6,Cc1cccc(N2CCN(Cc3coc(-c4ccccc4Cl)n3)CC2C)c1 (stereo unspecified),-10%
7,C[C@H]1C(NCc2coc(-c3cccs3)n2)C[C@@H]2C[C@H]1C2(C)C (stereo partly specified),87%
8,CC1CCC(N/C(=N\O)c2cccnc2Oc2ccc(F)cc2Cl)CC1 (stereo unspecified),95%
9,C=C(C)CN(CC)Cc1coc(-c2cccc3ccccc23)n1,-7%
10,COc1cccc(-c2nc(CNC34C[C@H]5C[C@@H](C3)C[C@@H](C4)C5)co2)c1,85%
11,COc1cc(-c2nc(CN(C)CCc3ccccn3)co2)cc(OC)c1OC,-7%
12,O/N=C(\NC1CC1)c1cccnc1Oc1ccccc1F,78%
13,COCC(C)N/C(=N\O)c1cccnc1Oc1ccc(C)c2c1CCC2 (stereo unspecified),12%
14,Cc1cccc(Oc2nc(C)ccc2/C(=N/O)N2CCSCC2)c1,1%
15,Cc1ccc(Oc2nc(C)ccc2/C(=N/O)NC2CCCCC2)c(C)c1,100%
16,Cc1ccc(/C(N)=N/O)c(Oc2ccc(C(C)C)cc2)n1,31%
17,COc1ccc(NCc2coc(-c3cccc(OC)c3)n2)cc1,8%
18,COc1ccc(-c2nc(CN3CCN(C)CC3)co2)cc1,4%
19,Cc1ccc(/C(=N/O)NC2CCCCC2)c(Oc2cc(Cl)ccc2Cl)n1,97%
20,FC(F)(F)c1cccc(N2CCN(Cc3coc(-c4cccc5ccccc45)n3)CC2)c1,6%
21,CCC(CC)N/C(=N\O)c1ccc(C)nc1Oc1ccc(C)cc1OC,100%
22,CCC1CCCCN1Cc1coc(-c2ccccc2Cl)n1 (stereo unspecified),-10%
23,Cc1ccccc1CN/C(=N\O)c1cccnc1Oc1cc(Cl)ccc1Cl,99%

row,SMILES,% inhibition
1,Cc1ccc(Oc2cc(/C(=N/O)N3CC(C)CC(C)C3)ccn2)c(C)c1 (stereo unspecified),22%
2,CCC(NCc1coc(-c2ccc(OC)cc2)n1)c1ccccc1 (stereo unspecified),12% and 8%
3,Fc1cccc(-c2nc(CN(Cc3ccccn3)Cc3ccccn3)co2)c1,4%
4,COc1ccc(-c2nc(CNCC3CCCO3)co2)cc1 (stereo unspecified),-10%
5,COc1cccc(CNCc2coc(-c3ccccc3C)n2)c1,15%
6,Cc1ccc(Oc2cc(/C(=N/O)NCC3CC3)ccn2)c2c1CCC2,40%
7,CCC(CC)N/C(=N\O)c1ccnc(Oc2ccc(OC)cc2)c1,97%
8,CC1CCC(N/C(=N\O)c2ccc(Oc3ccc(-n4ccnc4)cc3)nc2)CC1 (stereo unspecified),21%
9,Cc1ccc(/C(=N/O)NCC2CC2)c(Oc2ccc3oc4ccccc4c3c2)n1,5%
10,COc1ccc(Oc2ncccc2/C(=N/O)N2CCC3CCCCC3C2)cc1 (stereo unspecified),-2%
11,Cc1ccc(/C(=N/O)NCC2CC2)c(Oc2cccc3c2CCCC3)n1,-5%
12,Cc1ccc(/C(=N/O)NCc2ccccc2)c(OCc2ccccn2)n1,13%
13,COc1cccc(-c2nc(CN3CCCCCCC3)co2)c1,31%
14,CN(/C(=N\O)c1ccnc(Oc2ccc(F)c(F)c2)c1)C1CCCCC1,35%
15,COc1ccc(N(C)Cc2coc(-c3ccc(C(F)(F)F)cc3)n2)cc1,2%
16,Cc1ccc(CN/C(=N\O)c2ccc(Oc3cc(Cl)ccc3Cl)nc2)o1,9%
17,Cc1ccc(CNCc2coc(-c3ccccc3Br)n2)o1,3%
18,Oc1ccc(-c2nc(CNC3C[C@H]4CC[C@@H]3C4)co2)cc1 (stereo partly specified),11%
19,COCC(C)N/C(=N\O)c1ccc(C)nc1Oc1cccc(F)c1 (stereo unspecified),20%
20,O/N=C(/c1ccc(Oc2cccc(F)c2)nc1)N1CCCCC1,5%
21,CC1C=CC(C)N1/C(=N\O)c1cccnc1Oc1ccc(Cl)cc1 (stereo unspecified),-7%
22,CCOc1ccc(Oc2cc(/C(=N/O)NC3CCCCC3)ccn2)cc1,51%
23,COCC(C)NCc1coc(-c2ccc(Cl)cc2Cl)n1 (stereo unspecified),2%

row,SMILES,% inhibition
1,Cc1ccc(/C(=N/O)N2CCCCC2)c(Oc2cc(Cl)ccc2Cl)n1,33%
2,O=C(C1CCCO1)N1CCN(Cc2coc(-c3ccc(C(F)(F)F)cc3)n2)CC1 (stereo unspecified),4%
3,Cc1cc(Oc2ccc(/C(=N/O)NCc3cc(F)ccc3F)cn2)cc(C(C)C)c1,-14%
4,COCCN/C(=N\O)c1ccnc(Oc2ccc(SC)cc2)c1,-13%
5,COC(=O)C1CCN(/C(=N\O)c2cccnc2Oc2ccccc2SC)CC1,18%
6,Cc1ccc(/C(=N/O)NCC(C)C)c(Oc2ccc3ccccc3c2)n1,13%
7,O/N=C(/c1ccnc(Oc2cc(Cl)ccc2Cl)c1)N1CCC=N1,32%
8,CN(/C(=N\O)c1cccnc1OCc1cccc(F)c1)c1ccccc1,98%
9,COc1ccccc1CN/C(=N\O)c1cccnc1Oc1cccc2ccccc12,0%
10,NCCc1cn(Cc2coc(-c3cccs3)n2)c2ccccc12,-15%
11,Cc1ccc(C(C)C)c(Oc2cc(/C(=N/O)NCC3CCCCC3)ccn2)c1,27%
12,Cc1cccc(-c2nc(CNCCCn3ccnc3)co2)c1,-8%
13,Cc1ccc(/C(=N/O)NCc2ccccc2)c(Oc2ccc(F)c(F)c2)n1,23%
14,Fc1ccc(-c2nc(Cn3ncc4c3CCCC4)co2)cc1,1%
15,CC(C)(C)COc1ncccc1/C(=N/O)NCc1ccccn1,12%
16,CC1CCCN1/C(=N\O)c1ccc(Oc2ccc3ccccc3c2)nc1 (stereo unspecified),99%
17,O/N=C(\NCC1CCCCC1)c1ccc(Oc2ccc(-n3ccnc3)cc2)nc1,78%
18,COc1ccc(-c2nc(CN3CCN(c4cccc(C(F)(F)F)c4)CC3)co2)cc1,-13%
19,Cc1cccc(N2CCN(Cc3coc(-c4ccc(OC(F)(F)F)cc4)n3)CC2)c1C,-7%
20,CCCN(CCC)Cc1coc(-c2cccs2)n1,22%
21,COc1ccc(CNCc2coc(-c3cccs3)n2)cc1OC,-8%
22,CCOc1ccc(Oc2ccc(/C(N)=N/O)cn2)cc1,10%
23,Cc1cccc(N2CCN(Cc3coc(-c4ccccc4F)n3)CC2)c1C,-33%

row,SMILES,% inhibition
1,N/C(=N\O)c1cccnc1OCC1CCCCC1,13%
2,CSc1ccc(Oc2nc(C)ccc2/C(=N/O)NCC(C)C)cc1C,-14%
3,CC(C)(C)c1ccc(CNCc2coc(-c3cccc4ccccc34)n2)cc1,-1%
4,COc1ccc(-c2nc(CNC[C@@H]3CC[C@H]4C[C@@H]3C4(C)C)co2)cc1,97%
5,Cc1cn(Cc2coc(-c3cccc(F)c3)n2)c(C)n1,5%
6,Oc1ccc(-c2nc(CNC3CCN(Cc4ccccc4)C3)co2)cc1 (stereo unspecified),33%
7,Cc1ccc(-c2nc(CN(C)c3cccc(C)c3)co2)cc1,21%
8,c1csc(-c2nc(CNC3CCCC3)co2)c1,-11%
9,O/N=C(\NCc1cccs1)c1cccnc1Oc1c(F)cccc1F,73%
10,Clc1ccc(-c2nc(CNCCN3CCCC3)co2)c(Cl)c1,-4%
11,Cc1ccc(Oc2ncccc2/C(=N/O)NCC(C)C)c2c1CCC2,100%
12,O/N=C(\NCc1cc(F)cc(F)c1)c1cccnc1Oc1ccc(Cl)cc1,59%
13,COc1ccc(OC)c(NCc2coc(-c3ccc(C)cc3)n2)c1,0%
14,Cc1ccc(Oc2ncccc2/C(=N/O)NC2CCC(C)CC2)c2c1CCC2 (stereo unspecified),100%
15,Cc1cccc(Oc2ncccc2/C(=N/O)N2CC(C)CC(C)C2)c1C (stereo unspecified),1%
16,CCCN/C(=N\O)c1ccc(Oc2cc(C)cc(C)c2)nc1,20%
17,Cc1cc(Oc2ccc(/C(=N/O)NC3CCCCC3)cn2)cc(C(C)C)c1,17%
18,CC1CC(C)CN(/C(=N\O)c2ccnc(Oc3cccc(F)c3)c2)C1 (stereo unspecified),-1%
19,COc1ccc(Oc2nc(C)ccc2/C(=N/O)N2CCCc3ccccc32)cc1,11%
20,C=CCN1CCN(/C(=N\O)c2ccc(C)nc2OCc2ccccc2F)CC1,3%
21,CC(C)COc1ncccc1/C(=N/O)NCC(C)(C)C,95%
22,O/N=C(\Nc1ccccc1)c1ccc(Oc2cccc3c2CCCC3)nc1,22%
23,CCOc1ccccc1-c1nc(CNCc2cc(OC)c(OC)c(OC)c2)co1,8%

row,SMILES,% inhibition
1,COc1ccc(-c2nc(CNCc3ccc(OC)cc3OC)co2)cc1,4%
2,O/N=C(\NCc1cccs1)c1ccc(Oc2ccc3ccccc3c2)nc1,-9%
3,CCc1nccn1Cc1coc(-c2ccc(Cl)cc2Cl)n1,22%
4,COc1ccc(-c2nc(CN3CCC(C)CC3)co2)cc1,12%
5,COc1ccc(CN/C(=N\O)c2cccnc2Oc2ccccc2SC)cc1,16%
6,Cc1ccc(/C(=N/O)NCC2CCCCC2)c(Oc2ccc(Cl)cc2)n1,-11%
7,CC1CCC(N/C(=N\O)c2ccnc(Oc3cccc4cccnc34)c2)CC1 (stereo unspecified),95%
8,COc1cc(-c2nc(CNCc3cccnc3)co2)cc(OC)c1OC,25%
9,Cc1cccc(N2CCN(Cc3coc(-c4ccc(O)cc4)n3)CC2)c1C,3%
10,O/N=C(\NCc1c(F)cccc1F)c1cccnc1Oc1c(F)cccc1F,95%
11,Brc1ccccc1-c1nc(CNCCC2=CCCCC2)co1,-2%
12,CCC(CC)N/C(=N\O)c1ccc(Oc2c(F)c(F)cc(F)c2F)nc1,19%
13,CN(C)CCN(Cc1ccccc1)Cc1coc(-c2ccc(Br)cc2)n1,23%
14,O/N=C(\NCc1ccccc1)c1cccnc1Oc1ccc(F)cc1Cl,94%
15,COc1cc(C)ccc1Oc1nc(C)ccc1/C(=N/O)NCc1ccccc1,99%
16,Clc1ccc(-c2nc(CNC3CCN(Cc4ccccc4)C3)co2)c(Cl)c1 (stereo unspecified),18%
17,CN(Cc1coc(-c2ccc(Br)cc2)n1)Cc1ccco1,29%
18,COc1ccc(-c2nc(CN3CCCCC3C)co2)cc1 (stereo unspecified),12%
19,O/N=C(\NCc1cccnc1)c1cccnc1OCC1CCCCC1,6%
